Source: PubChem BioAssay (EPA / NIEHS)
The source made the active and inactive calls. The calls were made as follows: active = hit-call score of the fitted dose curve at least 0.9, where 1 is the maximum; inactive = score below 0.9.

Test: ATG_CRE_CIS: Attagene CIS-FACTORIAL HepG2 Assay for human cAMP Responsive Element (CRE) binding protein 3 (AID 2282926)
Conditions: HepG2 CRE cis-reporter, Attagene multiplexed mRNA; actives raise or lower the signal
Summary of the method: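 Transfected HepG2 were treated for 24 hours, then RNA was extracted and reporter cDNA amplified with sequence-specific primers. Labelled fragments were separated by capillary electrophoresis, and the CRE signal was fitted bidirectionally with DMSO as baseline.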

| Compound | outcome | AC50 |
| --- | --- | --- |
| CN1COCN(Cc2cnc(Cl)s2)C1=N[N+](=O)[O-] | inactive |  |
| O=C(O)c1cc(Oc2ccc(C(F)(F)F)cc2Cl)ccc1[N+](=O)[O-] | inactive |  |
| Nc1c(Cl)cc([N+](=O)[O-])cc1Cl |  | 35.1 µM (active) |
| CSc1nc(NC(C)C)nc(NC(C)C)n1 | inactive |  |
| COP(=O)(NC(C)=O)SC (stereo not given) | inactive |  |
| CCOP(=S)(OCC)OC(Cl)C(Cl)(Cl)Cl (stereo not given) |  | 25.3 µM (active) |
| COc1cc(OC)nc(Sc2cccc(Cl)c2C(=O)O)n1 | inactive |  |
| CC1=NNC(=O)N(/N=C/c2cccnc2)C1 | inactive |  |
| CCC(=O)Nc1ccc(Cl)c(Cl)c1 | inactive |  |
| COc1cccc(C(=O)NN(C(=O)c2cc(C)cc(C)c2)C(C)(C)C)c1C | inactive |  |
| CCCSP(=O)(OCC)Oc1ccc(Br)cc1Cl (stereo not given) |  | 2.33 µM (active) |
| COc1ccc(C(=CC(=O)N2CCOCC2)c2ccc(Cl)cc2)cc1OC |  | 10.9 µM (active) |
| S=C1NCCN1 | inactive |  |
| CC(C)[C@H](C(=O)O[C@H](C#N)c1cccc(Oc2ccccc2)c1)c1ccc(Cl)cc1 | inactive |  |
| CCOP(=S)(OCC)Oc1ccc([N+](=O)[O-])cc1 | inactive |  |
| Nc1nc(N)nc(NC2CC2)n1 | inactive |  |
| CCCSP(=O)(OCC)SCCC | inactive |  |
| FC(F)C(F)(F)OCC(Cn1cncn1)c1ccc(Cl)cc1Cl (stereo not given) |  | 23.2 µM (active) |
| CC1(C(=O)Nc2ccc(O)c(Cl)c2Cl)CCCCC1 |  | 10 µM (active) |
| CN(C)[C@@H]1C(=O)C(C(N)=O)=C(O)[C@@]2(O)C(=O)C3=C(O)c4c(O)cccc4[C@@](C)(O)[C@H]3[C@H](O)[C@@H]12 | inactive |  |
